According to PubChem BioAssay (Tox21):
“And” between values parts separate entries of the source, which are not always exact repeats. Identical values can stand only once. Results filed as inconclusive are left out. Entries that show only a call come without a potency. More than one record can exist for a structure, and the calls need not agree. The source made the active and inactive calls. Calls follow the shape of the dose curve; as a rule, active = well fitted curve in the direction sought with a large enough effect in the repeat runs; inconclusive = weak or mixed curves; inactive = no such curve, though single readings can be large; an effect the other way counts as inactive or inconclusive.

Legend:
[1] = Caspase-3/7 induction in HepG2 cells by small molecules, qHTS assay (AID 1346978); also: nearly all actives have a fitted effect of over 15% in size
In short: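 Caspase-3/7 induction was measured by Caspase-Glo 3/7 luminescence (30 min, room temperature) after a 17 hr compound exposure of wild-type HepG2 cells seeded at 2,000 per well and pre-incubated 5 hr.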

[2] = Caspase-3/7 induction in CHO-K1 cells by small molecules, qHTS cell viability counter screen (AID 1346979); also: nearly all actives have a fitted effect of over 35% in size; also: potency is read from the fitted curve at half-maximal effect
In short: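 Seeding: 1,500 CHO-K1 cells/well. Rest: 5hr, 37C. Treatment: compounds in DMSO, 16hr. Read: CellTiter-Fluor, 1hr, fluorescence.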

[3] = Caspase-3/7 induction in CHO-K1 cells by small molecules, qHTS assay (AID 1346980); also: nearly all actives have a fitted effect of over 15% in size
In short: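 Luminescent Caspase-Glo 3/7 read (30min, room temperature) quantified apoptosis induction. Cells were wild-type CHO-K1, treated with compound for 17hr at 37 C and 5% CO2.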

[4] = Caspase-3/7 induction in HepG2 cells by small molecules, qHTS cell viability counter screen (AID 1346981); also: series mostly up to about 92 µM; nearly all actives have a fitted effect of over 30% in size
In short: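 Counter screen for cytotoxicity: HepG2 exposed 16 hr to compounds, then CellTiter-Fluor viability signal (fluorescence, 1 hr reagent incubation).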

[5] = molecular target: Nuclear receptor subfamily 1 group I member 2 (Homo sapiens) (UniProt O75469); test: Human pregnane X receptor (PXR) small molecule agonists, qHTS assay (AID 1346982); also: nearly all actives have a fitted effect of over 35% in size; also: potency is read from the fitted curve at half-maximal effect
In short: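 Luminescence (ONE-Glo, 30 min RT) after 24 hr compound exposure of PXR-Luc HepG2 cells; cells rested 5 hr post-plating in 5% charcoal-stripped FBS medium.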

[6] = molecular target: Cytochrome P450 2D6 (Homo sapiens) (UniProt P10635); test: Cytochrome P450 Family 2 Subfamily D Member 6 (CYP2D6) small molecule antagonists: luciferase reporter qHTS assay (AID 1671196); also: nearly all actives have a fitted effect of over 50% in size; also: potency is read from the fitted curve at half-maximal effect
In short: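 Inhibition of CYP2D6 was gauged by loss of luminescence, since light produced tracks the luciferin generated from a proluciferin substrate. A 10 min room-temperature preincubation preceded 1 h NADPH-supported turnover.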

[7] = molecular target: Cytochrome P450 2C19 (Homo sapiens) (UniProt P33261); test: Cytochrome P450 Family 2 Subfamily C Member 19 (CYP2C19) small molecule antagonists: luciferase reporter qHTS assay (AID 1671197); also: nearly all actives have a fitted effect of over 65% in size; also: potency is read from the fitted curve at half-maximal effect
In short: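 Light output is proportional to CYP2C19 activity: proluciferin substrate is converted to luciferin, then detected by a luciferin detection reagent that also stops the 1 h, 37C NADPH-driven reaction. Ketoconazole serves as positive control.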

[8] = molecular target: Nuclear receptor subfamily 1 group I member 2 (Rattus norvegicus) (UniProt Q9R1A7); test: Rat pregnane X receptor (rPXR) activation by small molecules, qHTS assay (AID 1346983); details: rPXR luciferase reporter cells, One-Glo luminescence, 24 h; max activation: stronger effect = higher value; also: nearly all actives have a fitted effect of over 20% in size
In short: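 Luminescent readout (One-Glo luciferase, 30 min room temperature) followed 24 hr compound treatment at 37 C of rPXR cells plated 2,000 per well and preincubated 5hr; qHTS format with compounds delivered in DMSO.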

Chain of Cytochrome P450 2C19 (Homo sapiens) (P33261 whole entry, looked up): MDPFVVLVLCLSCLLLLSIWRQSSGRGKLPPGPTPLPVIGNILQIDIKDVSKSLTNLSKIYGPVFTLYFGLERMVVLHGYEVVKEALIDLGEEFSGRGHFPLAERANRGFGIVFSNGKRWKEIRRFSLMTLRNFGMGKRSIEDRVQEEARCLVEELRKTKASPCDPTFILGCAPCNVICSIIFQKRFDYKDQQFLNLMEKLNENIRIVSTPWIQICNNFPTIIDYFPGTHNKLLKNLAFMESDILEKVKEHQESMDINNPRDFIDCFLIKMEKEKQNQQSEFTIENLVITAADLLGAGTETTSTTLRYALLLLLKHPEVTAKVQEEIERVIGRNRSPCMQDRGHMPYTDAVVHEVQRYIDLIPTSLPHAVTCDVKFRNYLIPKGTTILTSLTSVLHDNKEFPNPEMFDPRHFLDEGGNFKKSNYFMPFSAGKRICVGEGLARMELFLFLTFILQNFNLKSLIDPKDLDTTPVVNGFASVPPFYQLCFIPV
Chain of Cytochrome P450 2D6 (Homo sapiens) (P10635 whole entry, looked up): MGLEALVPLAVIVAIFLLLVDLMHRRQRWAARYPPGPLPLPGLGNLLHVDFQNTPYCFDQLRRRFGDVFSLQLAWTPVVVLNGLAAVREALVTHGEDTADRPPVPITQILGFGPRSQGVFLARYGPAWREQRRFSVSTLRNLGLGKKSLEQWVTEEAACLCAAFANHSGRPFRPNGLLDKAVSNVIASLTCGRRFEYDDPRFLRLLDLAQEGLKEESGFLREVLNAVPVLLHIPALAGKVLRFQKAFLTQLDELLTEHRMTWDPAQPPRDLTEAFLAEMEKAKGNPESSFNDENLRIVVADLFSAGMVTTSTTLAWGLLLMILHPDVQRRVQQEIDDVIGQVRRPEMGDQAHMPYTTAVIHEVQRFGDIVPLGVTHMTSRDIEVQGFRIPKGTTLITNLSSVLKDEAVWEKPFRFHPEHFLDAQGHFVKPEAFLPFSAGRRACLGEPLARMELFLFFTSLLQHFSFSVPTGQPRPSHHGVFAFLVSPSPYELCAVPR
Chain of Nuclear receptor subfamily 1 group I member 2 (Homo sapiens) (O75469 whole entry, looked up): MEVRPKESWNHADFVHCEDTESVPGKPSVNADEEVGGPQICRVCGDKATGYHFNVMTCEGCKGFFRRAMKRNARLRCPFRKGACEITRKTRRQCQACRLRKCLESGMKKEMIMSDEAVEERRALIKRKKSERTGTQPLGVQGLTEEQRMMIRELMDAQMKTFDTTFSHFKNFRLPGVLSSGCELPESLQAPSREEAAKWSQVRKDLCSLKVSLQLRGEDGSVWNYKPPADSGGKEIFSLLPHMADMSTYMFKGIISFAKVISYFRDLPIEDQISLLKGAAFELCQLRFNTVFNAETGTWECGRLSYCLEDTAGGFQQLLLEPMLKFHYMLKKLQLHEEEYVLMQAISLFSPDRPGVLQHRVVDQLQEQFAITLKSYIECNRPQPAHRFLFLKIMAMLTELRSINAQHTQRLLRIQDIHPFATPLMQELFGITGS
Chain of Nuclear receptor subfamily 1 group I member 2 (Rattus norvegicus) (Q9R1A7 whole entry, looked up): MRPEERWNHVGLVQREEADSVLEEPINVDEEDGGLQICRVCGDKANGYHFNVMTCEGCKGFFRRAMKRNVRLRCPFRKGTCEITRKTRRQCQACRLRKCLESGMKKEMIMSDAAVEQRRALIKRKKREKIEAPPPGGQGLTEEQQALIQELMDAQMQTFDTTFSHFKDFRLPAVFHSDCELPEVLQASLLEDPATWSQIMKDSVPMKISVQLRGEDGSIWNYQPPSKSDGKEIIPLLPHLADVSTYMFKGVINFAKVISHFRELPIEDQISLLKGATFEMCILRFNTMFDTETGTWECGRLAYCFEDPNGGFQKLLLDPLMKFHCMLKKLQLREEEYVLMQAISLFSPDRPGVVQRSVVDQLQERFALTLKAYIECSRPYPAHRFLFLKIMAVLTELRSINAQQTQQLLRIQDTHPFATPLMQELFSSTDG

| Structure (SMILES) | Potency [1] | Potency [2] | Potency [3] | Potency [4] | Potency [5] | Potency [6] | Potency [7] | max activation [8] |
| --- | --- | --- | --- | --- | --- | --- | --- | --- |
| CCCCC(CC)C(=O)O (stereo not drawn) | inactive | inactive | inactive | inactive | inactive | inactive | inactive |  |
| Nc1c2c(nc3ccccc13)CCCC2 | inactive | inactive | inactive | inactive | 48.6 µM (active) and 38.6 µM (active) and inactive | 3.56 µM (active) and 11.2 µM (active) and 11 µM (active) | 39.9 µM (active) and inactive |  |
| CC(=O)CC(c1ccccc1)c1c(O)c2ccccc2oc1=O (stereo not drawn) |  | 68.9 µM (active) and inactive | inactive | inactive |  |  |  | -3.82% (inactive) |
| CNNCc1ccc(C(=O)NC(C)C)cc1 | inactive | inactive | inactive | inactive |  |  |  | -1.77% (inactive) |
| COc1ccc(OC(F)(F)F)cc1CN[C@H]1CCCN[C@H]1c1ccccc1 |  | 61.1 µM (active) | inactive |  | 4.86 µM (active) |  | 79.6 µM (active) |  |
| O=c1[nH]cc(F)c(=O)[nH]1 | inactive |  | inactive | inactive | 31.8 µM (active) and 24.9 µM (active) and inactive | inactive and 34.7 µM (active) | 20.8 µM (active) and inactive |  |
